L929 necroptosis: blocks zVAD induced death of L929 cells | L929 zVAD necroptosis rescue, ATP luminescence, 24 h; with zVAD 60 µM | viability rescue, % at 10 µM | 220,000 tested, 0.38% active;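 active = activation, scaled between plate controls, above about 75%, limit read from the data; inactive = activation under that limit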;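 also: 0% = zVAD with DMSO and 100% = DMSO alone without zVAD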
Calpain2 inh: inhibitors of pig calpain II; purified calpain II, fluorogenic peptide substrate, 30 min; inhibition, % at 16 µM; 220,000 tested, 0.37% active; AID 1236;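 active = inhibition above about 50%, limit read from the data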
HMGR II inh: E. faecalis class II HMG-CoA reductase inhibition; purified E. faecalis HMGR, NADPH absorbance 340 nm kinetic; AID 1066; 190,000 tested, 0.41% active; inhibition, % at 10 µM;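 active = inhibition above a set limit, the median over all tested compounds plus 3 SD, cut at about 9.5% in these data; inconclusive = no clear call, values can overlap the other calls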;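 also: enzyme runs in reverse so mevalonate oxidation gives rising NADPH absorbance; 0% = complete reaction with DMSO and 100% = background rate lacking mevalonate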
TNF death inh: inhibitors of TNF-alpha induced necroptosis in Jurkat FADD-/- cells | 220,000 tested, 0.068% active | activation (protection from cell death), % at 10 µM | Jurkat FADD-/- TNF necroptosis rescue, ATP luminescence, 24 h; 0 = TNF only, 100 = no-TNF cells;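 active = activation, meaning protection from cell death, of at least 50% relative to plate controls; inactive = activation below 50%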;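 also: necroptosis triggered by 40 ng/mL TNF-alpha added together with compound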
ROMK mod: modulators of human ROMK potassium channel; Tet-inducible ROMK, thallium flux fluorescence; actives lie on both sides; B-score at 10 µM; P48048; 130,000 tested, 2% active;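 active = signal ratio slope over the read window, or its plate-corrected B-score, at least 3 SD from the plate mean, either direction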;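 also: B-score of the F/F0 ratio slope over 7 to 12 s after thallium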
Target sequence (P48048 whole entry, looked up): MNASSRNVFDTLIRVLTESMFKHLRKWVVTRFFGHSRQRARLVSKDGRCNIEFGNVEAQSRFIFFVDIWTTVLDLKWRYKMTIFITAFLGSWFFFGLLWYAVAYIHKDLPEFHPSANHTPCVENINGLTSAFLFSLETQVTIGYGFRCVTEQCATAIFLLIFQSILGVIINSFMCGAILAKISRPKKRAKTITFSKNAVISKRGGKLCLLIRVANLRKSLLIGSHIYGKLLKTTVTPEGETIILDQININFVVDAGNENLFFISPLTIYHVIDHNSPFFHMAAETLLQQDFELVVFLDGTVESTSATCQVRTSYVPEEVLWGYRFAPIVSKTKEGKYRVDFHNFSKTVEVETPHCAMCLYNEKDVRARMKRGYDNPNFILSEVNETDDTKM
14-3-3 Bad inh: disrupts binding of bovine 14-3-3 zeta to phospho-Bad peptide | TR-FRET 14-3-3zeta/Dy647-pBad peptide displacement, 1 h | inhibition, % at 21.7 µM | 220,000 tested, 0.71% active | AID 781;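 active = inhibition above about 70%, limit read from the data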;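 also: 0% = full 14-3-3 plus peptide FRET controls and 100% = background without 14-3-3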
ROMK hit retest: human ROMK channel modulation, retest confirmation. shares compounds with ROMK mod. ROMK thallium flux, fluorescence ratio; active compounds read low. normalized thallium flux (F/F0 slope) at 10 µM. 3,000 tested, 54% active. AID 1917;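 active = Flux at 10 µM at least 3 SD below or above vehicle control mean in one or both replicates; inconclusive = no clear call, values can overlap the other calls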
* marks the source's active call; other numbers are inactive results; ? = inconclusive; · = no result given. Rows were chosen to be rich in hits. Some 3% of all compounds tested hit in one or more screens of this group.

SMILES | L929 necroptosis | Calpain2 inh | HMGR II inh | TNF death inh | ROMK mod | 14-3-3 Bad inh | ROMK hit retest
Cc1cc(C(=O)N[C@@H](c2ccccc2)[C@]2(C)C[C@H]2[C@@H](C)C(=O)Nc2ccc3ccccc3c2)no1 | 7 | -40 | -1 | 4 | 0.9 | -3 | ·
CCOc1cccc(N(C(=O)Cc2cccs2)C(C(=O)NC2CCCCC2)c2cccn2C)c1 (centres undefined) | 0 | -12 | -4 | -2 | -4.4* | 4 | 0.062*
CC1(C)Cc2c(c(-c3ccco3)[nH]c(=O)c2C#N)CS1 | -1 | -5 | 0 | 2 | -3.7* | -4 | 0.078
CN(C)c1ccc(/C=C/c2cccc[n+]2[O-])cc1 | 0 | -22 | · | 0 | -4.4* | 2 | 0.054*
COCc1n[nH]c(=S)n1-c1ccccc1 | 1 | -2 | 4 | 0 | -0.037 | -8 | ·
COCCN(Cc1cc2cc(C)ccc2nc1Cl)C(=O)Nc1ccccc1OC | 1 | 31 | 0 | 1 | -1.1 | 3 | ·
Cc1ccc2c(c1)c1c3n2CCCNC3CCC1 (centres undefined) | 0 | 18 | -3 | -2 | -2.1* | -3 | 0.06*
CC1(C)N([O-])C(c2ccccc2)=C[N+](=O)C1(C)C | 0 | -35 | -2 | -3 | · | 1 | ·
COc1ccc(N/N=C(\C#N)C(=N)SCc2ccccc2)cc1 | 0 | 15 | -1 | -7 | · | -19 | 0.053*
O=C(Oc1ccc(Br)cc1)c1n[nH]c(=O)c2ccccc12 | 0 | -4 | 0 | -1 | 0.35 | 15 | ·
Cc1cc(C(=O)COc2ccc(F)cc2Br)c(C)n1C | 2 | 1 | 9.6* | -2 | -1.9* | -8 | ?
Cc1cc(C)c2nc(Nc3nc(-c4ccccc4)cc(=O)[nH]3)nc(C)c2c1 | 1 | 0 | · | 5 | · | 31 | ·
COc1ccc2cc(C(=O)N/N=C/c3sc4ccccc4c3O)ccc2c1 | 7 | -89 | 4 | 0 | -2.8* | -15 | 0.048*
O=C(Nc1cccnc1)c1ccc(Cl)c(S(=O)(=O)N2CCc3ccccc32)c1 | 0 | -40 | -4 | -8 | -3.8* | 0 | 0.066*
CC1=C(C(=O)OCC(Cl)(Cl)Cl)N2C(=O)C(NC(=O)Cc3ccccc3)C2SC1 (centres undefined) | 21 | -5 | -7 | 1 | -3.1* | -4 | 0.061*
CCCNC(=S)NNC(=O)c1cccs1 | 1 | -10 | -4 | 0 | -0.068 | 0 | ·
COc1ccc(CCNC(=O)C(=O)N/N=C/c2cccs2)cc1OC | 10 | -44 | -1 | 0 | -0.19 | -15 | ·
CC(C)COc1ccc(C(=O)OC2CC(C)(C)OCC2CN(C)C)cc1 (centres undefined) | 0 | -18 | -1 | -8 | -3.7* | 0 | 0.055*
Cn1c(=O)cc(C(=O)N/N=C/c2ccc(F)cc2)[nH]c1=O | 0 | 24 | · | 2 | 0.042 | -2 | ·
CC(C)(C)Nc1nc(Cl)nc(NCc2ccccc2)n1 | 1 | 25 | · | -2 | -8.5* | -1 | 0.047*
CCn1c(=N)n(CC(O)c2ccco2)c2ccccc21 (centres undefined) | 0 | -8 | -3 | 0 | · | -12 | ·
CCOC(=O)C1=C(c2ccccc2)NC(N)=NC1c1ccc(OCc2ccc(C(=O)OC)cc2)cc1 (centres undefined) | 3 | -19 | · | -13 | · | 90* | 0.053*
Cc1cc(C)n(CCC(=O)N/N=C/c2ccc(Br)c([N+](=O)[O-])c2)n1 | 0 | -5 | · | -4 | -0.1 | 5 | ·
Cc1ccc(NC(=O)c2ccc3c(c2)[nH]c(=O)n3C(C)C)cc1 | 47 | -1 | -6 | 1 | 2.9* | -6 | 0.085
N#C/C(=C\c1ccc(O)c(Br)c1)C(=O)NCc1ccccc1 | 1 | -27 | 1 | 0 | 3.6* | -15 | 0.066*
CN1/C(=C\C=O)C(C)(C)c2ccccc21 | 2 | -8 | -1 | -5 | 0.44 | -1 | ·
CC(=O)NCC(=O)OCC(=O)Nc1ccc(C(C)=O)cc1 | 1 | -21 | -2 | 2 | 0.12 | -7 | ·
OC(CNC1CCCC1)COc1ccc(-c2ccccc2)cc1 (centres undefined) | 60 | 14 | -3 | 5 | -3.4 | 0 | ·
CC(=O)c1c(C)[nH]c(C(=O)Nc2nc(C)cs2)c1C | 8 | -10 | 5 | 0 | 2.8* | -3 | 0.086
